Data on 20 compounds can be found in PubChem BioAssay (NCI).

Common to all, as to assay: NCI-60 one-dose screen, 48 h (100 = growth as untreated, 0 = no growth, -100 = all killed)
In one test the test system is T-47D breast. The conditions noted are these: 10 µM unless noted.
The next test concerns BT-549 breast. The following applies: 10 µM unless noted.
For the next test, the system named is MDA-MB-435 melanoma. The conditions noted are these: 10 µM unless noted.
Another test has as its system SW-620 colon. The conditions noted are these: 10 µM unless noted.
The next test relates to MCF7 breast. The following applies: 10 µM unless noted.
The next test deals with HCT-116 colon. The following applies: 10 µM unless noted.
The next test deals with HCC-2998 colon. The following applies: 10 µM.
For another test, the system named is KM12 colon. The conditions noted are these: 10 µM unless noted.

Compounds without any hit were thinned out: in the full panel of roughly 83,000, 20% have a hit.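 Negative percent growth values reflect cell death: -40 means 40% of the cells present at the start died, and -100 means all died.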 Unmarked numbers belong to inactive results. The source made the active and inactive calls. The calls were made as follows: active = growth percent below 10; inactive = the rest.

On to `O=C(c1ccc(/C=C/c2n[nH]c3ccccc23)cc1)N1CCNCC1`, for which the growth in the test with T-47D breast is 84.1%; with BT-549 breast, 22.6%; in the test with MDA-MB-435 melanoma, 38.7%; in the test with SW-620 colon it was 11.7%; in the test with MCF7 breast, 24%; with HCT-116 colon, 17.7%. For the same compound, the growth with HCC-2998 colon is 66.3%; in the test with KM12 colon it was 8.09% (active).

As for `COC(=O)Nc1nc2ccc(C(=O)c3ccc(N(C)C4COC4)cc3)cc2[nH]1`, the growth in the test on T-47D breast was 57.5%; in the test with BT-549 breast, 9.02% (active); in the test on MDA-MB-435 melanoma it was -25.5% (active); with SW-620 colon it was 28.5%; in the test with MCF7 breast it was 16.3%; in the test on HCT-116 colon, 7.08% (active). For the same compound, the results for the growth with HCC-2998 colon and with KM12 colon were 11% and 15.7%, respectively.

As to `COCCN1CCN(Cc2ccc(-c3n[nH]c4c3C(=O)c3c(NC(=O)NN5CCOCC5)cccc3-4)cc2)CC1`, the growth in the test with T-47D breast is 12.7%; in the test on BT-549 breast, -24.2% (active); in the test with MDA-MB-435 melanoma it was -46.4% (active); in the test with SW-620 colon, -25% (active); with MCF7 breast, -33.2% (active); in the test on HCT-116 colon, -48.2% (active). The growth in the test on HCC-2998 colon was -35.8% (active); with KM12 colon, -66.3% (active).

For the compound `CCCCCCCC(=O)SCC/C=C/[C@@H]1CC(=O)NCc2cccc(n2)C2=N[C@@](C)(CS2)C(=O)N[C@@H](C(C)C)C(=O)N1`, the growth with T-47D breast is -7.49% (active); in the test on BT-549 breast it was 41.4%; with MDA-MB-435 melanoma, 19.6%; with SW-620 colon, 69.3%; in the test with MCF7 breast, 28.3%; in the test on HCT-116 colon, 2.91% (active). Besides, the growth in the test with HCC-2998 colon is 12.6%; in the test with KM12 colon it was 24.9%.

Regarding `CCNC(=O)Nc1nc2ccc(Oc3ccnc(C(=O)NC)c3)cc2s1`, the growth with T-47D breast is 62.6%; with BT-549 breast it was 90.6%; with MDA-MB-435 melanoma it was 3.1% (active); in the test with SW-620 colon, 45.8%; in the test on MCF7 breast, 36.9%; in the test on HCT-116 colon, 56%. The growth is 71.9% in the test with HCC-2998 colon and 33.4% in the test on KM12 colon.

`N#Cc1c(-c2ccc(C(F)(F)F)cc2)c(F)c(NCCC2CCC(O)C2)n2c1nc1ccccc12` (configuration not stated): the growth is 67.9% in the test with T-47D breast; 30.1% with BT-549 breast; 84.1% in the test on MDA-MB-435 melanoma; 55.6% in the test on SW-620 colon; 46.2% in the test with MCF7 breast; 30.7% in the test with HCT-116 colon. Moreover, the growth was 80.7% with HCC-2998 colon and 57.9% in the test with KM12 colon.

Regarding `CC12O[C@H](C[C@@H](OC(=O)CCC(=O)O)[C@H]1O)n1c3ccccc3c3c4c(c5c6ccccc6n2c5c31)C(=O)NC4=O`, the growth with T-47D breast was 35.8%; with BT-549 breast it was -1.04% (active); in the test with MDA-MB-435 melanoma it was 8.34% (active); in the test on SW-620 colon, 36.2%; with MCF7 breast, 19.2%; in the test with HCT-116 colon, 35.6%. The growth in the test with HCC-2998 colon is 41.3%; in the test with KM12 colon, 15.4%.

In the case of `CCCCn1c(C)nc2ccc(Nc3nc(N4CCN(C)CC4)nc4nc[nH]c34)cc21`, the growth was 80.3% in the test on T-47D breast; 97.5% with BT-549 breast; 94.3% in the test with MDA-MB-435 melanoma; 91.8% in the test on SW-620 colon; 83% in the test with MCF7 breast; 75.8% with HCT-116 colon. The growth in the test on KM12 colon was 93.6%.

Regarding `CC[C@@H]1C(=O)N(C)c2cnc(Nc3ccc(C(=O)NC4CCC(N5CCN(CC6CC6)CC5)CC4)cc3OC)nc2N1C(C)C` (some centres not stated), the growth in the test with T-47D breast was 7.48% (active); with BT-549 breast, 18.3%; in the test with MDA-MB-435 melanoma, -29.6% (active); in the test with SW-620 colon, 12.2%; in the test with MCF7 breast it was -24% (active); with HCT-116 colon, -6.9% (active). Moreover, in the test with KM12 colon, the growth was 4.24% (active).

For `CCCCN1C(=O)c2cccc3c(-c4ccc5c(c4)ncn5C4CCCCC4)ccc(c23)C1=O`, the growth in the test with T-47D breast was 81.9%; in the test with BT-549 breast it was 99.4%; with MDA-MB-435 melanoma it was 109%; in the test with SW-620 colon it was 107%; in the test on MCF7 breast it was 96.7%; with HCT-116 colon, 91.7%. The growth in the test on KM12 colon is 92.2%.

In the case of `O=C(Nc1ccc(C2=NCCCN2)cc1)c1ccc(C(=O)Nc2ccc(C3=NCCCN3)cc2)nc1`, the growth is 97.3% with T-47D breast; 106% in the test with BT-549 breast; 117% with MDA-MB-435 melanoma; 104% with SW-620 colon; 98% in the test with MCF7 breast; 93.2% in the test on HCT-116 colon. Besides, the growth in the test with KM12 colon was 112%.

Turning to `CS(=O)(=O)N1CCc2c(-c3cnc(N)nc3)nc(N3CCOCC3)nc21`, the growth with T-47D breast was -37.2% (active); in the test on BT-549 breast it was -7.63% (active); with MDA-MB-435 melanoma, 2.21% (active); with SW-620 colon, 24.3%; with MCF7 breast, 6.89% (active); in the test with HCT-116 colon, 20.4%. For the same compound, the growth in the test on KM12 colon was 8.03% (active).

Consider `COc1ccc(C2OC(c3cc(-c4cc5ccccc5o4)nn3-c3ccccc3)=NN2C(C)=O)cc1` (configuration not stated), for which the growth with T-47D breast is 86.5%; in the test on BT-549 breast, 97.2%; in the test on MDA-MB-435 melanoma it was 108%; in the test on SW-620 colon, 107%; with MCF7 breast it was 100%; in the test with HCT-116 colon it was 88.6%. Moreover, in the test with KM12 colon, the growth is 107%.

Consider `COc1ccc(Cl)c(Nc2nc3ccccc3nc2NS(=O)(=O)c2cccc(NC(=O)C(C)(C)N)c2)c1`, for which the growth was -19.8% (active) in the test on T-47D breast; 28% in the test with BT-549 breast; 53.5% with MDA-MB-435 melanoma; 65.7% with SW-620 colon; 20.3% with MCF7 breast; 47% with HCT-116 colon. The growth in the test with KM12 colon was 53.1%.

As to `O=C(NOCCO)c1ccc2cncn2c1Nc1ccc(I)cc1F`, the growth with T-47D breast is 83.4%; in the test on BT-549 breast it was 88.8%; with MDA-MB-435 melanoma it was 47.4%; in the test on SW-620 colon, 24.6%; in the test on MCF7 breast, 96.2%; in the test with HCT-116 colon, 15.1%. The growth with KM12 colon was 28.6%.

For the compound `COCCOc1cnc2ccn([C@H](C)c3nnc4c(F)cc(-c5cnn(C)c5)cn34)c(=O)c2c1`, the growth with T-47D breast is 94.6%; in the test on BT-549 breast, 105%; in the test with MDA-MB-435 melanoma it was 60%; in the test on SW-620 colon it was 35.5%; with MCF7 breast, 103%; in the test with HCT-116 colon, 99.9%. Further, the growth with KM12 colon was 28.3%.

Consider `CC(C)NC[C@@H](C(=O)N1CCN(c2ncnc3c2[C@H](C)C[C@H]3O)CC1)c1ccc(Cl)cc1`, for which the growth in the test on T-47D breast was -9.42% (active); with BT-549 breast, 25.2%; in the test with MDA-MB-435 melanoma, 68.2%; in the test on SW-620 colon, 71.4%; with MCF7 breast, 30.9%; in the test on HCT-116 colon, 61.4%. The growth with KM12 colon is 18.9%.

Take `Cc1cc2c(-c3nc4ccccn4c3Nc3cccc4ccccc34)c(O)c(O)cc2c(O)c1-c1c(C)cc2c(-c3nc4ccccn4c3Nc3cccc4ccccc34)c(O)c(O)cc2c1O`: the growth in the test on T-47D breast is 15.5%; with BT-549 breast, 27.9%; with MDA-MB-435 melanoma it was 21.6%; in the test on SW-620 colon it was 23.9%; in the test with MCF7 breast, 14.7%; in the test on HCT-116 colon it was -5.99% (active). The growth with KM12 colon is 20.1%.

Regarding `CCCNC(=O)c1cn2ncnc(Nc3cc(C(=O)NC4CC4)ccc3C)c2c1C`, the growth in the test on T-47D breast is 65.3%; in the test on BT-549 breast it was 103%; in the test on MDA-MB-435 melanoma, 89.9%; in the test with SW-620 colon, 39%; in the test on MCF7 breast, 83.6%; in the test on HCT-116 colon, 101%. Moreover, the growth in the test on KM12 colon is 99.6%.

On to `CO[C@H](C(=O)N[C@@H](CCCCNC(=O)OCc1ccccc1)C(=O)OC(C)(C)C)[C@@H]1Cc2cc3cc(OC4CC(OC5CC(O)C(O)C(C)O5)C(O)C(C)O4)c(C)c(O)c3c(O)c2C(=O)[C@H]1OC1CC(OC2CC(OC3CC(C)(O)C(O)C(C)O3)C(O)C(C)O2)C(O)C(C)O1` (some centres not stated), for which the growth was 7.2% (active) with T-47D breast; -79.7% (active) with BT-549 breast; -69.8% (active) in the test with MDA-MB-435 melanoma; 3.71% (active) in the test on SW-620 colon; 3.56% (active) with MCF7 breast; -63.9% (active) in the test with HCT-116 colon. For the same compound, the growth in the test on KM12 colon was -62.7% (active).
